Shown are actives, neighbours in structure and some others; about 1.6% of the full set was active somewhere.
p53ts 32C tox – p53ts cell cytotoxicity, permissive temperature | 130,000 compounds, 0.93% hits | Potency, µM (titrated, usually from 46.1 µM), for the others: at the highest dose activity change, negative = cytotoxicity, usual class: cytotoxic | H1299-p53A138V at 32C, ATP luminescence viability, 24 h;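 note: 0% = DMSO and -100% = full killing by reference compound; nearly all actives have a fitted effect of over 55% in size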
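H1299-p53 A138V cells (temperature-sensitive p53) exposed 24 h to up to 46 uM compound at 32C, where p53 is wild-type in conformation. Viability read as ATP luminescence and normalised to DMSO and 100 uM tamoxifen. AC50 fitted with the Hill equation.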
p53ts 39C tox – cytotoxicity in p53ts cells at nonpermissive temperature. AID 902. H1299-p53A138V viability at 39C, ATP luminescence, 24 h. 130,000 compounds, 1.5% hits. Potency, µM (top dose mostly 46.1 µM), for inactives: at the top dose activity change, negative = cell killing, hits mostly cytotoxic; note: % is set by controls: 0 for no effect and ±100 for the full control effect; nearly all actives have a fitted effect of over 55% in size
Imprint erasure – induces erasure of genomic imprints in mouse ES cells | 110,000 compounds, 0.02% hits | AID 1948 | mouse ES Peg3-LacZ reporter, beta-gal luminescence, 40 h | Potency, µM (top dose mostly 60.7 µM), without a hit: at the highest dose activity change, positive = activation, usual class: activators
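Gelatin-coated wells received 300 freshly trypsinized female ES cells with a Peg3LacZ-Neo reporter on the maternal allele, then incubated 40 hours at 37C. BetaGlo was added for 5 minutes at room temperature before a single luminescence read.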
* marks the source's active call; other numbers are inactive results; ? = inconclusive; nt = no result given; ! = repeats disagree; [ ] = dose if it differs, or a comment. Calls come from the whole dose curve; as a rule, active = well fitted curve in the direction sought with a large enough effect; inconclusive = small, poorly fitted or top-dose-only effect, or another doubt; inactive = no such curve, though single readings can be large; an effect the other way counts as inactive or inconclusive. Potency is the fitted concentration of half-maximal effect.

SMILES	p53ts 32C tox	p53ts 39C tox	Imprint erasure
O=C(Nc1ccc(C(=O)N2CCN(c3ccc(F)cc3)CC2)cc1)c1nsc2ccccc12	15.9%	-15.3%	5.9%[10.9 µM]
O=c1cc(-c2ccccc2O)oc2cc(O)ccc12	-28.1%	?	nt
COc1ccccc1Nc1nn2c(=O)c3ccc(C(=O)Nc4ccc(F)cc4)cc3nc2s1	-0.2%	30.6%	10.3%[10.9 µM]
CCc1ccc(C(=O)c2cn(CC(=O)Nc3cccc(C)c3C)c3nc(C)ccc3c2=O)cc1	3.4%	-13.0%	-0.7%[10.9 µM]
COc1ccc(-n2c(=O)c3ccc(C(=O)NCc4ccc(C)cc4)cc3n(CC(=O)Nc3ccc(C)cc3)c2=O)cc1	?	5.01µM*	-14.8%[10.9 µM]
Cc1ccc(NC2=C/C(=N\S(=O)(=O)c3cccs3)c3ccccc3C2=O)c(C)c1	3.16µM*	7.08µM*	nt
COc1ccc(OCC(=O)Nc2ccc(Cl)c(-c3nc4ncccc4o3)c2)cc1	-10.5%	-16.3%	15.6%[10.9 µM]
Cc1cc(C)c2c(n1)sc1c(=O)n(-c3cc(Cl)ccc3C)nnc12	0.4%	9.2%	-8.5%[10.9 µM]
CCC(=O)N1c2ccccc2CC1C(=O)NCCc1ccccc1C (centres undefined)	3.9%	20.3%	-9.7%[10.9 µM]
CCC(C)NC(=O)CCCN1C(=O)CCn2nc(-c3cccn3C)cc21 (centres undefined)	2.4%	-10.1%	-10.1%[10.9 µM]
COc1ccc(-n2c(-c3ccco3)nc3c(cnn3-c3ccccc3Cl)c2=O)cc1	15.4%	7.7%	3.9%[10.9 µM]
O=S(=O)(Nc1cccc(-c2ccc(N3CCCCCC3)nn2)c1)c1ccc(F)cc1	?	-35.1%	-9.4%[10.9 µM]
CCOC(=O)c1ccc(NC(=O)Cn2cc(C(=O)C3CC3)c3ccccc32)cc1	-2.2%	19.7%	17.9%[10.9 µM]
Cc1ccc(S(=O)(=O)Nc2cccc(-c3ccc(N4CCCCC4)nn3)c2)s1	12.6µM*	1µM*	-10.9%[10.9 µM]
COC(=O)[C@H]1[C@H]2CC3c4[nH]c5ccccc5c4CCN3C[C@@H]2CC[C@@H]1O (some centres undefined)	nt	nt	-6.0%
CCC(C)NC(=O)Cn1c(=O)n(Cc2ccc(C(=O)NCc3ccc(C)cc3)cc2)c(=O)c2ccccc21 (centres undefined)	?	20µM*	11.6%[10.9 µM]
CCOc1ccccc1CNC(=O)c1cnc2sc(N3CCOCC3)nn2c1=O	6.0%	13.5%	-5.3%[10.9 µM]
Oc1c(C(Nc2ccccn2)c2ccccn2)ccc2cccnc12 (centres undefined)	-5.1%	3.98µM*	-23.0%
COc1ncc2nc(-c3cccs3)c(=O)n(C)c2n1	-20.5%	-9.9%	-3.8%
CCC(C(=O)NC1CCCCC1)n1c(SCc2cccc(C)c2)nc2ccncc21 (centres undefined)	12.6µM*	10µM*	-4.4%[10.9 µM]
CCN1CCN(c2cc(C)c3cc(NC(=O)/C=C/c4ccc(C)cc4)ccc3n2)CC1	?	3.16µM*	-6.1%[10.9 µM]
CCN1CCN(Cc2nc3cc(NC(=O)c4ccccc4[N+](=O)[O-])ccc3n2CC)CC1	6.7%	10.6%	4.8%[10.9 µM]
Cc1cc(C)c(OCC(=O)Nc2cccc(-c3nc4ncccc4o3)c2)c(Br)c1	-5.3%	-3.3%	-16.6%[10.9 µM]
COc1ccc(-c2nc3cnc(N(C)C)nc3n(C3CC3)c2=O)cc1	-7.1%	-28.0%	2.4%
CCN(CC)c1ccc(NC(=O)CCc2c(C)nc3ncnn3c2C)c(C)c1	6.2%	-19.6%	-7.9%[10.9 µM]
SMILES	p53ts 32C tox	p53ts 39C tox	Imprint erasure
O=C(NC1=NCCS1)c1csc2ccccc12	12.6µM*	?	nt
CCc1cccc(NC(=O)Cn2c(=O)n(CCc3ccc(OC)c(OC)c3)c(=O)c3ccccc32)c1	1.8%	-8.2%	7.6%[10.9 µM]
Oc1c(C(Nc2ccccn2)c2ccccc2F)ccc2cccnc12 (centres undefined)	4.3%	10µM*	-13.0%[10.9 µM]
CCN1C(=O)[C@@H]2[C@H]3C(=CC[C@H]2C1=O)C(=O)[C@H]1OC1[C@H]3O (some centres undefined)	5.8%[9.22 µM]	-5.5%[9.22 µM]	nt
Cc1c(C(=O)NCCN(C)C)sc2nc3n(c(=O)c12)CCC3	9.3%	18.5%	-5.7%[10.9 µM]
CCOC(=O)CNc1ncnc2nc[nH]c12	7.94µM*	?	-77.6%
COc1ccc(CNC(=O)C2CCN(S(=O)(=O)c3c(C)noc3/C=C/c3cccs3)CC2)cc1	-0.8%	10.6%	-7.5%[10.9 µM]
COc1ccccc1CNc1nc(-c2ccccc2CN(C)C)nc2ccccc12	-7.6%	15.8µM*	-19.1%
Cc1ccc(S(=O)(=O)Nc2cccc(-c3ccc(N4CCCC4)nn3)c2)c(C)c1	6.8%	-4.5%	-8.5%[10.9 µM]
COC(=O)c1c(-c2ccc(Cl)cc2)noc1N1CCN(c2cccc(C(F)(F)F)c2)CC1	-6.9%	?	-30.5%[10.9 µM]
CCNc1ncc2nc(-c3ccc(F)cc3)c(=O)n(-c3ccc(OC)cc3)c2n1	-11.0%	1.2%	11.4%
COCCCNc1ncnc2c1cnn2-c1ccc(F)cc1	?	10µM*	-15.1%[10.9 µM]
COc1cccc(C2C(=O)N(C3CCCCC3)CC(=O)N2CCc2ccc(OC)c(OC)c2)c1 (centres undefined)	2.7%	?	-18.5%[10.9 µM]
COc1ccc(CCCn2ncc3c2nc(N)n2nc(-c4ccco4)nc32)cc1	nt	nt	-15.0%
Cc1ccc(CNC(=O)Cn2nc(C)n3cccc3c2=O)cc1	3.7%	-9.7%	-13.5%[10.9 µM]
Cc1ccc(N[C@H](c2ccccc2)c2ccc3cccnc3c2O)cc1	-29.3%[9.22 µM]	?	-7.0%[10.9 µM]
CC(C)=CCNc1ncnc2nc[nH]c12	0.9%[9.22 µM]	12.3%[9.22 µM]	1.0%[10.9 µM]
COc1ccc(-n2ncc3c(N4CCCCC4)ncnc32)cc1	2.51µM*	3.16µM*	nt
Cc1ccc(Cn2c(CO)cnc2SCC(=O)Nc2cccc(F)c2)cc1	-22.4%	33.2%	-19.7%[10.9 µM]
O=c1c(CCc2ccccc2)nc2cnc(N3CCNCC3)nc2n1CCc1ccccc1	12.6µM*	10µM*	nt
Cc1ccc(-n2ncc3c(N4CCCCCC4)ncnc32)cc1Cl	?	?	-19.1%[10.9 µM]
Cc1cc(C)nc(NS(=O)(=O)c2ccc(NC(=O)c3ccccc3O)cc2)n1	-2.6%	9.6%	-5.6%[10.9 µM]
Fc1ccc(-n2ncc3c(NCCCN4CCOCC4)ncnc32)cc1	-7.8%	?	24.2%[10.9 µM]
Cc1ccccc1CS(=O)(=O)c1ncc(Cl)c(C(=O)Nc2nnc(C(C)C)s2)n1	15.8µM*	7.94µM*	-16.7%[10.9 µM]
Cc1cc(Br)cc(C)c1NC(=O)c1cnc2ccccn2c1=O	2.0%	-26.7%	2.9%[10.9 µM]
SMILES	p53ts 32C tox	p53ts 39C tox	Imprint erasure
CC(C)OC(=O)c1cccnc1SCC(=O)Nc1ccc(C(F)(F)F)cc1Cl	2.4%	-17.5%	-17.0%[10.9 µM]
COc1ccc(-n2c(=O)c3ccc(C(=O)NCc4ccc(C)cc4)cc3n(CC(=O)Nc3ccc(F)cc3)c2=O)cc1	-23.9%	10µM*	5.2%[10.9 µM]
CCOC(=O)c1cc(-c2ccccc2)n(CC(=O)Nc2cc(Cl)c(OC)cc2OC)c1C	0.1%	20µM*	-10.2%[10.9 µM]
CCCn1c(-c2ccc(F)cc2)nc2c(NCCCCN(CC)CC)nc(C)nc21	-16.3%	-16.6%	-10.8%
COc1ccc(OC)c(-c2nnc3n(CCc4ccccc4)c(=O)c4ccccc4n23)c1	6.1%	12.6µM*	-13.2%[10.9 µM]
CCC(C(=O)NC1CCCCC1)n1c(SCc2cccc(F)c2)nc2ccncc21 (centres undefined)	-9.5%	-15.7%	-4.3%[10.9 µM]
Cc1ccc(Cn2c(CO)cnc2SCC(=O)Nc2ccc(C)c(Cl)c2)cc1	-2.2%	12.6µM*	-11.1%[10.9 µM]
CC(C)Cn1c(=O)c2sccc2n2c(CCCC(=O)NC3CCCCC3)nnc12	-6.1%	-3.5%	-13.8%[10.9 µM]
Cc1ccc(Nc2ccccc2)cc1	-13.5%	4.0%	nt

From PubChem
